# Screens: PubChem BioAssay, National Center for Advancing Translational Sciences (NCATS)
# Only some compounds are listed: those with a hit (about 2.4% of all), similar ones and a draw of the others.
# ClpP mod = qHTS Assay for Activators of ClpP; purified B. subtilis ClpP, FRET peptide cleavage, 20 min; ATP-dependent Clp protease proteolytic subunit (Bacillus subtilis (strain 168)), P80244; Potency, µM (highest dose often 57.5 µM); hit rate 1.9% among 340,000; active = well fitted falling curve with a large enough effect; inconclusive = small, poorly fitted or top-dose-only effect; inactive = no such curve, though single readings can be large or run the other way; also: the source files actives as falling curves though it sought activators and does not explain the sign; nearly all actives have a fitted effect of over 65% in size
# Target sequence (P80244 whole entry, looked up): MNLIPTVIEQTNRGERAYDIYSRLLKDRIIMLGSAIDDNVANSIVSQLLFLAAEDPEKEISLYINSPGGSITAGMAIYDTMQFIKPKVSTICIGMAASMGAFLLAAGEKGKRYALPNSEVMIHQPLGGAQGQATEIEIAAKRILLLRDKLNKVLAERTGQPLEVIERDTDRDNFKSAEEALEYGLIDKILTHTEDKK
#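 Buffer: 100 mM Tris/HCl pH8, 100 mM KCl, 0.05% low protease BSA, 2.5% glycerol, 0.01% Tween-20. ClpP 10 microg/mL final; 20 min RT; delta FRET normalized to ADEP and DMSO controls.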
# TSG101-PTAP inh = blocks PTAP/TSG101 interaction to inhibit HIV-1 budding; Q99816; Fluorescence polarization, FITC-PTAP peptide / Tsg101 binding; Potency, µM (titrated, usually from 115 µM), hits mostly inhibitors; 340,000 tested, under 10 active; AID 493005; active = well fitted inhibition curve with a large enough effect in the main read-out, with a control signal flat, not every such curve was filed as active; inconclusive = small, poorly fitted or top-dose-only effect, or effect the other way, or a change in a side signal; inactive = no such curve, though single readings can be large or run the other way
#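 Tsg101 binding domain (10 uM final) was mixed with compound and a FITC-labeled PTAP peptide (50 nM final) in HEPES pH 7.5 buffer with NaCl, Tween 20, EDTA and TCEP; fluorescence polarization was read after 20 min at r.t.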
# ALOX12 inh = blocks human arachidonate 12S-lipoxygenase; hit rate 1.1% among 580,000; AID 1671190; purified 12hLO, xylenol orange hydroperoxide absorbance; Potency, µM (doses to about 108 µM), actives largely listed as inhibitors; P18054; active = well fitted curve in the direction sought with a large enough effect; inconclusive = small, poorly fitted or top-dose-only effect, or another doubt; inactive = no such curve, though single readings can be large; an effect the other way counts as inactive or inconclusive
#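 Purified human 12hLO (150 nM final) in 25 mM Hepes, 0.01% Triton X-100, pH 7.0 was preincubated 15 min at room temperature with compound. Then 40 uM arachidonic acid was added, 30 min. Hydroperoxide was read by Fe-XO absorbance ratio 573/405 nm.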
# Rango-impB inh = inhibitors of Rango-importin beta complex formation; Rango CFP/YFP FRET sensor + importin beta, 45 min; Potency, µM (titrated, usually from 92.2 µM); AID 540263; Q14974; hit rate 0.031% among 340,000; also: nearly all actives have a fitted effect of over 15% in size
#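 Inhibition scored from the CFP 486 nm/YFP 530 nm FRET ratio 45 min after adding 0.125 microM importin beta to 50 nM Rango biosensor preincubated 5 min with compound (room temperature, PBS with DTT, Tween-20, BSA). No-importin wells as positive control.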
# Rango dissoc inh = inhibition of RanGTP-driven Rango-importin beta dissociation | O95149+P62826 | Biochemical FRET Rango-importin beta, RanGTP-induced dissociation | Potency, µM (doses to about 46.1 µM) | hit rate 0.071% among 340,000; also: nearly all actives have a fitted effect of over 45% in size
#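 Rango (0.1 uM)–importin beta (0.25 uM) complex; RanGTP-RCC1 trigger; 45 min RT; CFP/YFP FRET read.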
# TDP1 inh = inhibitors of human tyrosyl-DNA phosphodiesterase TDP1. recombinant TDP1, AlphaScreen DNA substrate cleavage. Potency, µM (series often up to 130 µM), most hits filed as inhibitors. hit rate 0.28% among 350,000; active = well fitted curve in the direction sought with a large enough effect; inconclusive = small, poorly fitted or top-dose-only effect, or another doubt; inactive = no such curve, though single readings can be large; an effect the other way counts as inactive or inconclusive; also: nearly all actives have a fitted effect of over 40% in size
# Target sequence (Q9NUW8 whole entry, looked up): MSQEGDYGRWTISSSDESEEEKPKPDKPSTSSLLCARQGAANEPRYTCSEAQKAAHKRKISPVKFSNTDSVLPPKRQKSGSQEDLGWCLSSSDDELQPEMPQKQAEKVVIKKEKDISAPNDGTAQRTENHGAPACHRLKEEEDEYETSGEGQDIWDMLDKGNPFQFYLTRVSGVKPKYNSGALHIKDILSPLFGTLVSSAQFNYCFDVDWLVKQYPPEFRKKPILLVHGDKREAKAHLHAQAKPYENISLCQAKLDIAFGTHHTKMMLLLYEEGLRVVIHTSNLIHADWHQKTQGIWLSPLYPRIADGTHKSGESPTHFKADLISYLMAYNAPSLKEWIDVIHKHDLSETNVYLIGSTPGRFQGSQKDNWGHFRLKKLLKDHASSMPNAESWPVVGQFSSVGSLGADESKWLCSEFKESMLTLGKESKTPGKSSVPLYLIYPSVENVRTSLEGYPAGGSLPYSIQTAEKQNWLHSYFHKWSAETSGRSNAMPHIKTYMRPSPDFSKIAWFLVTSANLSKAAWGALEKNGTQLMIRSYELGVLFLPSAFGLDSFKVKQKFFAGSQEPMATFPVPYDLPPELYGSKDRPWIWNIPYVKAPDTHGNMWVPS
#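 Here, a 5' biotin and 3' phosphotyrosine-FITC DNA oligonucleotide reports Tdp1 activity: intact substrate bridges AlphaScreen beads, while cleavage leaves a 3' phosphate and drops signal. All incubations at room temperature.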
# Hits are given with their value; i = inactive; ? = inconclusive; nt = no result shown; ! = a repeat was not active; [ ] = remark or other dose. Unless noted, calls follow the shape of the full dose curve.
SMILES,ClpP mod,TSG101-PTAP inh,ALOX12 inh,Rango-impB inh,Rango dissoc inh,TDP1 inh
O=P(Cc1ccccc1)(c1ccccc1)c1ccccc1,i,i,i,i,i,i
CC(C)Cc1nc2oc3c(N(C)CCO)ncnc3c2c2c1CCC2,nt,nt,i,nt,nt,nt
COc1cccc(C2CC(=O)N3CN(c4cccc(Cl)c4C)CSC3=C2C#N)c1OC (stereo unspecified),i,i,7.9µM,i,i,i
O=c1ccc(/C=C/c2ccccc2)nn1Cc1ccccc1,28µM,i,i,i,i,i
Cc1cccc(N=C2NN=C(c3c(C)[nH]c4ccccc34)CS2)c1,18µM,i,?,i,i,i
COCC(=O)Nc1ccc(-c2noc([C@@H]3CCCN3Cc3cccc(C#N)c3)n2)cn1,nt,nt,i,nt,nt,nt
O=c1c2c(nc3cc(-c4ccccc4)[nH]n13)CCC2,11µM,i,i,i,i,i
COC(=O)c1cc2c(ccn2-c2ccc(F)cc2)n1CC(=O)C(C)(C)C,25µM,i,i,i,i,i
COc1cc(COC(=O)c2c(OC)cccc2OC)ccc1OC(F)F,nt,nt,i,nt,nt,nt
O=C(COc1ccccc1)Nc1cccc(-c2nc3ccccc3[nH]2)c1,32µM,i,i,i,i,i
COc1ccc(C2(C)NC(=O)N(CC(=O)Nc3ccc(-c4nc5ccc(C)cc5s4)cc3)C2=O)cc1 (stereo unspecified),nt,i,?,?,i,i
COc1cc(/C=C2/SC(=S)N(Cc3ccccc3)C2=O)cc(Cl)c1O,i,?,?,?,?,nt
O=C(CCCn1ccnc1)N[C@@H]1COCC[C@@H]1OCc1cscn1,nt,nt,i,nt,nt,nt
Oc1c(Br)cc(C2N=C(c3ccccc3)NO2)cc1Br (stereo unspecified),i,i,28µM,i,i,nt
COc1cccc(NC(=O)CN(C)C(C)C(=O)Nc2cc([N+](=O)[O-])ccc2Cl)c1 (stereo unspecified),32µM,i,i,i,i,i
COc1cccc(-c2nccc(NC3CCNCC3)n2)c1,nt,nt,i,nt,nt,20µM
Cc1ccccc1Cc1cnc(N)s1,nt,nt,i,nt,nt,nt
CSc1nc2c(=S)[nH]c(=S)[nH]c2s1,i,nt,14.1µM,nt,nt,nt
COc1ccc(NC(=O)c2ccc3c(c2)OCC(=O)N(Cc2cnn(C)c2)C3)c(F)c1,nt,nt,i,nt,nt,nt
Cc1ccc(C2NC(=O)c3ccccc3N2)c(C)c1 (stereo unspecified),28µM,i,i,i,i,nt
COc1cc2c(C(=O)O)c(C)n(CC(C)C)c2c2ccccc12,35µM,i,i,i,i,i
COc1ccc2[nH]c(C(=O)NCCN3CCCCC3)cc2c1,nt,i,nt,?,i,nt
O=C(/C=C\c1ccc(-c2ccccc2)o1)c1ccccc1,i,i,?,?,?,i
Cc1cccc(C2NC(=O)c3ccccc3N2)c1 (stereo unspecified),28µM,i,i,i,i,nt
CNC(=O)c1ccc2cc[nH]c2n1,nt,nt,i[12.5 µM],nt,nt,nt
SMILES,ClpP mod,TSG101-PTAP inh,ALOX12 inh,Rango-impB inh,Rango dissoc inh,TDP1 inh
CC(C)Sc1nc(NCc2ccco2)c2c3c(sc2n1)COC(C)(C)C3,28µM,i,?,i,i,i
Cc1cc(/C=C2/C(=N)N3C(=NC2=O)SN=C3S(C)(=O)=O)c(C)n1-c1ccccc1F,nt,i,?,?,?,i
CCc1noc(C)c1C(=O)Nc1ccc(OC(F)F)cc1,nt,nt,i,nt,nt,nt
O=C(CSc1nc(-c2ccccc2)c(-c2ccccc2)[nH]1)NCCN1C(=O)CSC1=O,31.6µM,i,?,i,i,i
N#Cc1ccc(C(=O)NC2CCCN(Cc3ccccc3)C2)cc1 (stereo unspecified),nt,nt,i,nt,nt,nt
COc1cc(/C=C2\C(=N)N3N=C(S(C)(=O)=O)SC3=NC2=O)ccc1OS(=O)(=O)c1ccc(C)cc1,i,i,45µM,?,i,i
CC(NC(=O)c1cc(-c2ccco2)nc2ccccc12)c1ccccc1 (stereo unspecified),nt,nt,45µM,nt,nt,nt
O=C(Nc1ccc(-c2ccc(Cl)cc2)cc1)c1ccncc1,nt,nt,7.1µM,nt,nt,nt
CC(=O)NC[C@H]1CCN(Cc2ccc(C#N)cc2)C[C@H]1N(C)C,nt,nt,i,nt,nt,nt
C=C(C)C(=O)OCCCCCCOc1ccc(C(=O)O)cc1,i,i,i,i,i,25.1µM
NS(=O)(=O)c1ccc(CCNC(=O)Cn2c(-c3cccs3)cc3ccccc32)cc1,35.5µM,nt,i,nt,nt,i
COc1cc2c(cc1OC)C(=O)CCC2,28µM,i,i,i,i,nt
CCOc1cnc(-c2ccc(OC)cc2)o1,25µM,i,i,i,i,i
COC(=O)CSc1ccc(C#N)c(SCC(=O)OC)c1,14µM,i,i,i,i,i
Cc1ccc(CNC(=O)c2ccc(N3CC4CC(C3)[C@H]3CCCC(=O)N3C4)nc2)cc1 (stereo partly specified),nt,nt,i,nt,nt,nt
Nc1cc([N+](=O)[O-])ccc1N1C(=O)CCCC1=O,i,i,?,i,i,20µM
O=C(NCC1(N2CCOCC2)CCCCCC1)c1cnn(-c2nccc(-c3ccco3)n2)c1C1CC1,nt,nt,i,nt,nt,nt
Cc1ccc(CC(CC(=O)O)C(=O)NCc2ccccc2)cc1 (stereo unspecified),16µM,i,i,i,i,i
COc1cccc(CC(=O)N2CCC3(CC2)NC(=O)N(c2cccc(Cl)c2)N3)c1,nt,nt,1.41µM,nt,nt,nt
CCCCCCCCCCOC(=O)CSC(=S)N(C)C,nt,nt,i,nt,nt,nt
CCC(=O)N1Cc2ccccc2CC2(CCN(Cc3ccncc3)CC2)C1,nt,nt,i[6.33 µM],nt,nt,nt
COc1cc(=O)n2c(c1C(=O)NC(C)c1ccco1)CCN(Cc1ccccc1Cl)CC2 (stereo unspecified),nt,nt,i,nt,nt,nt
CC(C)NC(=O)c1nnc2n1CCN(Cc1cccc3c1OCO3)C2,nt,nt,i,nt,nt,nt
O=[S+]1([O-])NCC2(CCN(CC3CCCCC3)CC2)Nc2ccccc21,nt,nt,i,nt,nt,nt
O=C(NC(=S)Nc1ccccc1N1CCCC1)c1cccs1,i,i,i,i,i,i
SMILES,ClpP mod,TSG101-PTAP inh,ALOX12 inh,Rango-impB inh,Rango dissoc inh,TDP1 inh
CN(C)c1ccc(-c2nc3ccc(Cl)cn3c2Nc2ccc3c(c2)OCCO3)cc1,i,nt,5.6µM,nt,nt,i
Cc1ccc(NC(=O)CCN2CCN(Cc3ccccc3)CC2)cc1Br,nt,nt,50µM,nt,nt,nt
COc1ccc(/C=C2\SC(=S)N(CC(=O)OCC(=O)Nc3cc(Cl)cc(Cl)c3)C2=O)cc1,i,i,39.8µM,i,i,nt
CC(=O)N[C@H]1CC[C@]2(C)CC[C@@H]([C@H](C)C(=O)NCc3cccs3)[C@H](O)[C@H]2[C@@H]1C,nt,nt,i,nt,nt,nt
Cc1cccc(OC[C@H]2C[C@@H](NC(=O)c3ccc(C#N)cc3)[C@H](O)[C@@H]2O)n1,nt,nt,25µM,nt,nt,nt
CSc1ncccc1C(=O)NCC1Cc2cc(-c3cnccn3)cc(Cl)c2O1 (stereo unspecified),nt,nt,i,nt,nt,nt
CCC/C=C/c1ccc(CN2C(C(C)C)C(=O)N(Cc3cn(Cc4ccco4)nn3)CCS2(=O)=O)cc1 (stereo unspecified),i,nt,45µM,nt,nt,nt
C[C@H](c1ccccc1)N1C[C@H](COCc2ccccc2)Oc2cc(N3CCC[C@H]3CO)ccc2S1(=O)=O,i,nt,50.1µM,nt,nt,nt
